# Experimental data published in PubChem BioAssay (Tox21).
# Inconclusive results are not listed. A call without a number means that no potency is given here. The source made the active and inactive calls. The call rests on the fitted dose curve; in most records, active means well fitted cell-killing curve with a large enough effect in the repeat runs; inconclusive means weak or mixed curves, or effect the other way; inactive means no such curve, though single readings can be large or run the other way. Non-standard residues stand in square brackets, D forms with d. Residues, ends and D or L forms follow the SMILES beside them. *: point of attachment. Sta = CC(C)C[C@H](N)[C@@H](O)CC(=O)O; Isovaleryl = CC(C)CC(=O)*
# Assay: qHTS assay for small molecule activators of the heat shock response signaling pathway - cell viability counter screen (AID 743209); further: nearly all actives have a fitted effect of over 50% in size
# Details: HSE-bla HeLa viability, CellTiter-Glo luminescence, 5 h; series mostly up to 62.6 µM
# Text: U.S. Tox21 Program National Center for Advancing Translational Sciences [NCATS] NIH Chemical Genomics Center [NCGC] U.S. Environmental Protection Agency [EPA] National Institutes of Environmental Health Sciences [NIEHS] National Toxicology Program [NTP] U.S. Food and Drug Administration [FDA] Tox21 Assay Overview: Various chemicals, environmental and physiological stress conditions may lead to the activation of heat shock response/ unfolded protein response (HSR/UPR). There are three heat shock transcription factors (HSFs) (HSF-1, -2, and -4) mediating transcriptional regulation of the human HSR. To identify the compounds that activate HSR signaling, HSE-bla HeLa cell line (Invitrogen, Carlsbad, CA, USA) containing a beta-lactamase reporter gene under the control of the heat shock response elements was used to screen Tox21 10K compound library. The cytotoxicity of the Tox21 compound library against the HSE-bla HeLa cell line was tested in parallel by measuring the cell viability using CellTiter-Glo assay (Promega, Madison, WI) in the same wells.
# Tox21 Assay Protocol Summary: The CellSensor HSE-bla HeLa cells (Invitrogen, Carlsbad, CA, USA) were dispensed at 1500 cells/6uL/well into 1536-well black wall/clear bottom plates using a Multidrop combi (Thermo Fisher Scientific, Waltham, MA) dispenser. After the assay plates were incubated at 37 C and 5% CO2 overnight, 23 nL of compounds dissolved in DMSO, positive controls or DMSO only was transferred to the assay plate by a Pintool station (Kalypsys, San Diego, CA). The plates were incubated at 37 C for 5 h. After 1 uL of LiveBLAzerTM B/G FRET substrate was added using a Flying Reagent Dispenser (FRD, Beckman Coulter, Indianapolis, IN, USA), the plates were incubated at room temperature for 2.5 h, and fluorescence intensity was measured by an Envision plate reader (PerkinElmer, Shelton, CT). For cell viability readout that measures cytotoxicity, 3 ul/well of CellTiter-Glo reagent was added into the assay plates using a FRD. After 30 min incubation at room temperature, the luminescence intensity in the plates was measured using a ViewLux (PerkinElmer) plate reader.
# Potency means the concentration at half of the fitted maximal effect.
row,SMILES,Potency
1,CNCCc1ccccn1,inactive
2,N[C@H]1C(O)O[C@H](CO)[C@@H](O)[C@@H]1O (stereo not given in full),inactive
3,OCCC(F)(F)C(F)(F)C(F)(F)C(F)(F)C(F)(F)C(F)(F)F,inactive
4,COC(=O)c1c(C)cc(O)c(C)c1O,inactive
5,CCCCC(CC)CCC(CC(C)C)OS(=O)(=O)O (stereo not given),inactive
6,Nc1ccc(C(=O)NCC(=O)O)cc1,inactive
7,Nc1nc(Cl)cc(Cl)n1,55 µM (active)
8,CCN1CCN(C(=O)N[C@@H](C(=O)N[C@@H]2C(=O)N3[C@@H]2SC(C)(C)[C@H]3C(=O)O)c2ccccc2)C(=O)C1=O,inactive
9,c1coc(Cn2cccc2)c1,inactive
10,C=CCCCCCCCCCCCCCC,inactive
11,N#Cc1cc(NC(=O)C(=O)O)c(Cl)c(NC(=O)C(=O)O)c1,inactive
12,CC(CC(=O)Cl)CC(C)(C)C (stereo not given),inactive
13,C=CC(=O)OCC[N+](C)(C)C,inactive
14,COC(=O)/C=C(\C)CCC=C(C)C,inactive
15,Cc1cc(C)c(N)c(Cl)c1,inactive
16,CCOC(=O)c1ccc(N(C)C)cc1,inactive
17,C/C=C(\C)C=O,inactive
18,O=C(c1ccccc1)c1cccc(O)c1,inactive
19,CN1CCN(C(=O)C2CCCCC2)CC1,inactive
20,C/C=C/C(=O)CCCC,inactive

row,SMILES,Potency
1,CCN1CCN(C(=O)N[C@@H](C(=O)N[C@@H]2C(=O)N3C(C(=O)O)=C(CSc4nnnn4C)CS[C@H]23)c2ccc(O)cc2)C(=O)C1=O,inactive
2,CCCCCCCCCCCCCCBr,inactive
3,CC(=O)OC/C=C(/C)CCC=C(C)C,inactive
4,COc1cc(NS(=O)(=O)c2ccc(N)cc2)ncn1,inactive
5,C/C=C(\C)C(=O)OC/C=C(\C)CCC=C(C)C,inactive
6,C=CCN(CC=C)CC=C,inactive
7,CCCCCCCC(=O)N(C)C,inactive
8,O=C1CCCc2c(O)cccc21,inactive
9,COC(C)(C)CC(C)=O,inactive
10,CC(C)CC(=O)N[C@H](C(=O)N[C@H](C(=O)N[C@@H](CC(C)C)[C@@H](O)CC(=O)N[C@@H](C)C(=O)N[C@@H](CC(C)C)[C@@H](O)CC(=O)O)C(C)C)C(C)C (Isovaleryl-VV[Sta]A[Sta]-OH),inactive
11,CCCCCCCCCCCCCCCC/C=C/C1CC(=O)OC1=O (stereo not given),inactive
12,CC(=O)Nc1ccc(OCCOCCOc2ccc(NC(C)=O)cc2)cc1,inactive
13,CC(CN1CC(=O)NC(=O)C1)N1CC(=O)NC(=O)C1 (stereo not given),inactive
14,CC(C)C[P+](C)(CC(C)C)CC(C)C,inactive
15,O=C(OOC(=O)c1ccccc1)c1ccccc1,inactive
16,CC1(C)S[C@@H]2[C@H](NC(=O)Cc3ccccc3)C(=O)N2[C@H]1C(=O)O (tested in a mixture with another compound),inactive
17,C[C@]12C=CC(=O)C=C1[C@@H](F)C[C@@H]1[C@@H]2[C@@H](O)C[C@@]2(C)[C@H]1CC[C@]2(O)C(=O)CO,inactive
18,O=Cc1ccccc1S(=O)(=O)O,inactive
19,CC(C)(C)c1ccc(N)cc1,inactive
20,CCCCCCCOC(C)=O,inactive
